# Laboratory results published in PubChem BioAssay (EPA / NIEHS).
# Several values for one entry are separate records, joined by “and”; a condition that tells them apart may be missing. Equal entries are not always repeated. Records with an inconclusive call do not appear. Activity calls are given as the source filed them. How the source made its calls, unless noted: active means hit-call score of the fitted dose curve at least 0.9, where 1 is the maximum; inactive means score below 0.9.
# How the values were obtained:
# [1] = CCTE_Simmons_MITO_basal_resp_rate: CCTE's HepG2 Seahorse XF Respirometric Screening Assay at Basal Respiratory State, Simmons Lab (AID 2284001); settings: actives raise or lower the signal
# Method in brief: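 Basal-phase OCR in HepG2 cells, read at 6-min intervals across a 72-min run, with test compound injected at 125 nM–100 uM final (7 points). Fitted both directions against DMSO; three biological replicates per concentration.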
# [2] = CCTE_Simmons_MITO_max_resp_rate: CCTE's HepG2 Seahorse XF Respirometric Screening Assay at Maximal Respiratory State [uncoupled], Simmons Lab (AID 2284002); settings: actives raise or lower the signal
# Method in brief: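 HepG2 oxygen consumption measured on Seahorse XF after FCCP uncoupling, following test compound injection; 7 concentrations from 125 nM to 100 uM final. Readings every 6 min over 72 min, three biological replicates; bidirectional fit versus DMSO.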
# [3] = CCTE_Simmons_MITO_inhib_resp_rate: CCTE's HepG2 Seahorse XF Respirometric Screening Assay at Inhibited Respiratory State [full ETC block], Simmons Lab (AID 2284006); settings: actives raise or lower the signal
# Method in brief: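 Test chemicals at seven final concentrations (125 nM–100 uM) in three biological replicates, with DMSO as vehicle. HepG2 oxygen consumption was then tracked on a Seahorse XF96 for 72 min through FCCP and rotenone/antimycin A phases, with the inhibited-phase rate as the endpoint.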
# [4] = CCTE_Simmons_MITO_viability: CellTiter-Glo Viability Assessment for CCTE's HepG2 Seahorse XF Respirometric Screening Assay [post-hoc], Simmons Lab (AID 2284007; active means hit-call score of the fitted dose curve at least 0.9, where 1 is the maximum)
# Method in brief: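 Post-hoc viability check on the HepG2 respirometry plates: luciferase-based ATP signal measured once, after 90 min compound exposure spanning 125 nM–100 uM final. Activity was referenced to DMSO as baseline.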
# [5] = CCTE_Shafer_MEA_acute_spike_number: CCTE's Neural Acute Assay for Total Number of Spikes, Shafer Lab (AID 2284008);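 on AC50: curve fitted for decrease in spike count so AC50 reflects inhibitors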
# Method in brief: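 Rat primary cortical neurons on 48-well MEA plates, DIV 13 or 15, at 37 C. 40 min baseline then 40 min with compound (0.03-40 uM); spikes detected at 8x rms noise, expressed as percent change from baseline.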
# [6] = CCTE_Shafer_MEA_acute_firing_rate_mean: CCTE's Neural Acute Assay for Mean Firing Rate, Shafer Lab (AID 2284009);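 further: analyzed for loss of signal so actives lower firing rate relative to DMSO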
# Method in brief: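 Primary rat cortical neurons on 16-electrode MEA wells were exposed on DIV 13 or 15 to compound (0.03-40 uM). Spike counts per recording time, averaged over electrodes, were compared between 40-min baseline and 40-min post-exposure recordings as percent change.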
# [7] = CCTE_Harrill_HTTr_Viability_MCF7: CCTE's 6-hour Cell Viability Assessment for the High-Throughput Transcriptomics (HTTr) Platform, in MCF-7 cells cultured in DMEM + 10% fetal bovine serum, Harrill Lab (AID 2284010)
# Method in brief: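 Eight-point concentration series, six-hour exposure. Propidium iodide exclusion imaged to assess membrane integrity as a cytotoxicity readout; bidirectional fitting was done with DMSO as negative control and activity baseline.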
# [8] = CCTE_Harrill_HTTr_Apoptosis_MCF7: CCTE's 6-hour Apoptosis Assessment for the High-Throughput Transcriptomics (HTTr) Platform, in MCF-7 cells cultured in DMEM + 10% fetal bovine serum, Harrill Lab (AID 2284011)
# Method in brief: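 MCF-7 cells in DMEM + 10% FBS exposed 6 h to chemicals over an eight-point dilution series. Caspase-3/7 activation imaged by high-content CellEvent Green staining; fitted bidirectionally versus DMSO.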
# [9] = molecular target: Nucleoli Translocation, AR (gene 367) (UniProt P10275); assay: UPITT_HCI_U2OS_AR_TIF2_Nucleoli_Antagonist: University of Pittsburgh U2OS Androgen Receptor-Transcriptional Intermediary Factor 2 (AR-TIF2) Antagonism High Content Imaging Assay for Nucleoli Translocation (AID 2283997; active means hit-call score of the fitted dose curve at least 0.9, where 1 is the maximum)
# Sequence of Nucleoli Translocation, AR (gene 367) (P10275 whole entry, looked up): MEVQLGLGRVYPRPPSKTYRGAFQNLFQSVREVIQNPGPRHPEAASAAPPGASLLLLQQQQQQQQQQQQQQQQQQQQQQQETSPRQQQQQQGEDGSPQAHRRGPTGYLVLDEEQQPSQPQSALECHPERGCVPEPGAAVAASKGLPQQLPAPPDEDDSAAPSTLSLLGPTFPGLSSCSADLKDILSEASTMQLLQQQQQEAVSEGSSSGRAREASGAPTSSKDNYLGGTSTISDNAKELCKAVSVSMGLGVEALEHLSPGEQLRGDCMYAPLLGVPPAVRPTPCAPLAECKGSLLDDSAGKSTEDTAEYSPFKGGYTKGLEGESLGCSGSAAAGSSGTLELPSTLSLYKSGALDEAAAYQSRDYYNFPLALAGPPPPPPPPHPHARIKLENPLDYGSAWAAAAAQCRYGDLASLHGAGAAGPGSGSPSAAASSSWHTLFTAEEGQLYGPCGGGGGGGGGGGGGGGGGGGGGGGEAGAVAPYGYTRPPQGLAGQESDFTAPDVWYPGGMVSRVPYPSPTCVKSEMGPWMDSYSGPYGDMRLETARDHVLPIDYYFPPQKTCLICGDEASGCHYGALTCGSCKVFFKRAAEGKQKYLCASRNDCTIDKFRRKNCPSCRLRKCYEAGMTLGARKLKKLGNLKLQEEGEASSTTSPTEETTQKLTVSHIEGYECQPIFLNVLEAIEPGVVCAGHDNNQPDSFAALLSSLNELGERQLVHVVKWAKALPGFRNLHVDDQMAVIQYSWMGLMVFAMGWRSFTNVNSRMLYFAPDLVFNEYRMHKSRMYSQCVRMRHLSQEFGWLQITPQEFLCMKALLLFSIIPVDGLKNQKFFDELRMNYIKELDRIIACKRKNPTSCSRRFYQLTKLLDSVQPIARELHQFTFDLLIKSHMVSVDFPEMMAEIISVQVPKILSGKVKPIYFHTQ
# Method in brief: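 Antagonism is read as loss of nucleolar AR-RFP signal relative to DHT, imaged in U2OS cells also carrying GFP-TIF2. Compounds screened at 20 uM final, 0.2% DMSO; primary actives retested in triplicate.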
# [10] = molecular target: Nucleoli Translocation, AR (gene 367) (UniProt P10275); assay: UPITT_HCI_U2OS_AR_TIF2_Nucleoli_Agonist: University of Pittsburgh U2OS Androgen Receptor-Transcriptional Intermediary Factor 2 (AR-TIF2) Agonism High Content Imaging Assay for Nucleoli Translocation (AID 2283998; active means hit-call score of the fitted dose curve at least 0.9, where 1 is the maximum)
# Method in brief: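 U2OS cells expressing RFP-tagged human AR and GFP-tagged TIF2; red fluorescence in nucleoli quantified by high-content imaging. Primary screen at 20 uM final (0.2% DMSO); concentration-response 0.195–50 uM (0.5% DMSO), fitted upward versus DMSO.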
# [11] = molecular target: Ratio of Nucleoli Translocation and Cytoplasm, AR (gene 367) (UniProt P10275); assay: UPITT_HCI_U2OS_AR_TIF2_Nucleoli_Cytoplasm_Ratio_Antagonist: University of Pittsburgh U2OS Androgen Receptor-Transcriptional Intermediary Factor 2 (AR-TIF2) Antagonism High Content Imaging Assay for Ratio of Nucleoli Translocation and Cytoplasm (AID 2283999; active means hit-call score of the fitted dose curve at least 0.9, where 1 is the maximum;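 further: antagonists lower the DHT-driven ratio of nucleolar to cytoplasmic red signal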)
# Sequence of Ratio of Nucleoli Translocation and Cytoplasm, AR (gene 367) (P10275 whole entry, looked up): as above
# Method in brief: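 This antagonist-mode endpoint tracks AR-RFP localisation, the nucleolus-to-cytoplasm intensity ratio, in TIF2-GFP-coexpressing U2OS cells. DMSO stays at or below 0.5%; testing spans 20 uM single-dose and 0.195–50 uM series, with DHT setting the activity baseline.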
# [12] = molecular target: Ratio of Nucleoli Translocation and Cytoplasm, AR (gene 367) (UniProt P10275); assay: UPITT_HCI_U2OS_AR_TIF2_Nucleoli_Cytoplasm_Ratio_Agonist: University of Pittsburgh U2OS Androgen Receptor-Transcriptional Intermediary Factor 2 (AR-TIF2) Agonism High Content Imaging Assay for Ratio of Nucleoli Translocation and Cytoplasm (AID 2284000; active means hit-call score of the fitted dose curve at least 0.9, where 1 is the maximum;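 further: hits raise the red nucleolar to cytoplasm ratio above vehicle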)
# Method in brief: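 Compounds tested at 20 uM final in primary screen (0.2% DMSO) and 0.195-50 uM final in dose-response (0.5% DMSO). Imaging of human U2OS cells bearing RFP-AR and GFP-TIF2; endpoint is nucleoli/cytoplasm red signal ratio, positive direction relative to DMSO.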
# [13] = TOX21_TR_RXR_BLA_Antagonist_Followup_viability: Viability Assessment in the Tox21 Thyroid Hormone Receptor beta Retinoid X Receptor alpha (RXRa) Antagonism Beta-lactamase (BLA) Follow-Up Assay (AID 2283979; active means hit-call score of the fitted dose curve at least 0.9, where 1 is the maximum)
# Method in brief: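 Follow-up compounds (11 concentrations, triplicate) were incubated 16 h at 37C/5% CO2 with HEK293T RXRa-bla cells seeded at 2,500/well in charcoal-stripped-serum medium. ATP content by CellTiter-Glo luminescence gave viability; curves fitted in both directions against DMSO.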
# [14] = CCTE_Harrill_HTTr_Viability_PRF_DMEM_24hr: (Pilot) CCTE's 24-hour Cell Viability Assessment for the High-Throughput Transcriptomics (HTTr) Platform, in MCF-7 cells cultured in phenol red-free DMEM + 10% charcoal-stripped fetal bovine serum, Harrill Lab (AID 2283980)
# Method in brief: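 Propidium iodide exclusion imaged at 24 h after dosing scores viability; cells were MCF-7 grown in phenol red-free DMEM plus 10% charcoal-stripped serum, tested in eight concentrations, fitted in both directions against DMSO.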
# [15] = CCTE_Harrill_HTTr_Apoptosis_DMEM_6hr: (Pilot) CCTE's 6-hour Apoptosis Assessment for the High-Throughput Transcriptomics (HTTr) Platform, in MCF-7 cells cultured in DMEM + 10% fetal bovine serum, Harrill Lab (AID 2283981)
# Method in brief: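 MCF-7 cells grown in DMEM + 10% FBS were exposed for 6 hours to an eight-point dilution series. CellEvent Caspase 3/7 Green signal was imaged; activity fitted bidirectionally against DMSO.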
# [16] = CCTE_Harrill_HTTr_Apoptosis_DMEM_12hr: (Pilot) CCTE's 12-hour Apoptosis Assessment for the High-Throughput Transcriptomics (HTTr) Platform, in MCF-7 cells cultured in DMEM + 10% fetal bovine serum, Harrill Lab (AID 2283982)
# Method in brief: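 Caspase-3/7 activity was measured by high-content imaging (CellEvent Caspase 3/7 Green) after a 12-hour exposure of MCF-7 cells grown in DMEM with 10% FBS. Eight-point concentration series, fitted bidirectionally against vehicle.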
# [17] = CCTE_Harrill_HTTr_Apoptosis_DMEM_24hr: (Pilot) CCTE's 24-hour Apoptosis Assessment for the High-Throughput Transcriptomics (HTTr) Platform, in MCF-7 cells cultured in DMEM + 10% fetal bovine serum, Harrill Lab (AID 2283983)
# Method in brief: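 Caspase-3/7 activity read by high-content imaging (CellEvent Green reagent) 24 h after dosing. MCF-7 cells grown in DMEM with 10% FBS received an eight-point concentration series; fits were bidirectional versus DMSO.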
# [18] = CCTE_Harrill_HTTr_Apoptosis_PRF_DMEM_6hr: (Pilot) CCTE's 6-hour Apoptosis Assessment for the High-Throughput Transcriptomics (HTTr) Platform, in MCF-7 cells cultured phenol red-free DMEM + 10% charcoal-stripped fetal bovine serum, Harrill Lab (AID 2283984)
# Method in brief: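 Caspase-3/7 activity (CellEvent Green) read by high-content imaging 6 h after dosing, eight concentrations. Cells: MCF-7, phenol red-free DMEM with 10% charcoal-stripped serum. Curves fit both directions against DMSO.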
# [19] = CCTE_Harrill_HTTr_Apoptosis_PRF_DMEM_24hr: (Pilot) CCTE's 24-hour Apoptosis Assessment for the High-Throughput Transcriptomics (HTTr) Platform, in MCF-7 cells cultured in phenol red-free DMEM + 10% charcoal-stripped fetal bovine serum, Harrill Lab (AID 2283986)
# Method in brief: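 Eight concentrations tested for 24 h on MCF-7 grown in charcoal-stripped serum, phenol red-free DMEM. High content imaging of CellEvent Caspase 3/7 Green signal gives apoptosis read-out, fitted both ways relative to DMSO.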
# DIO1 (gene 1733) = assay: CCTE_GLTED_hDIO1: CCTE's human Deiodinase 1 (DIO1) Inhibition Assay, Great Lakes Toxicology and Ecology Division (GLTED) Lab (AID 2283987; active means hit-call score of the fitted dose curve at least 0.9, where 1 is the maximum;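 further: isolated human DIO1 enzyme in a cell-free setup rather than cells; enzyme activity read as free iodide liberated from substrate via Sandell-Kolthoff colorimetry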)
# Method in brief: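 Cell-free human DIO1 enzyme incubated 3 h with test chemical; iodide freed from substrate then measured by Sandell-Kolthoff absorbance. Run in triplicate; loss of signal relative to DMSO taken as inhibition.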
structure (smiles),measurement,setting,value
CCCCC(CC)CN1C(=O)C2C3C=CC(C3)C2C1=O (centres undefined),AC50,[1],25.3 µM (active)
same,AC50,[2],32.1 µM (active)
same,outcome,[3],inactive
same,outcome,[4],inactive
same,AC50,[5],30.1 µM (active)
same,AC50,[6],30.1 µM (active)
same,outcome,[7],inactive
same,outcome,[8],inactive
O=C(c1ccc(O)cc1O)c1ccc(O)cc1O,AC50,[9],10.1 µM (active)
same,outcome,[10],inactive
same,AC50,[11],2.35 µM (active)
same,outcome,[12],inactive
same,AC50,[1],34.6 µM (active)
same,outcome,[2],inactive
same,outcome,[3],inactive
same,outcome,[4],inactive
same,outcome,[5],inactive
same,outcome,[6],inactive
same,outcome,[7],inactive
same,outcome,[8],inactive
C[C@]12CC[C@@H]3c4ccc(O)cc4C[C@@H](CCCCCCCCCS(=O)CCCC(F)(F)C(F)(F)F)[C@H]3[C@@H]1CC[C@@H]2O (some centres undefined),outcome,[13],inactive
same,outcome,[14],inactive
same,outcome,[15],inactive
same,outcome,[16],inactive
same,outcome,[17],inactive
same,outcome,[18],inactive
same,outcome,[19],inactive
same,outcome,[9],inactive
same,outcome,[10],inactive
same,outcome,[12],inactive
same,outcome,[7],inactive
same,outcome,[8],inactive
CC(C)(c1ccc(O)cc1)c1ccc(O)cc1,outcome,[14],inactive
same,outcome,[15],inactive
same,outcome,[16],inactive
same,outcome,[17],inactive
same,outcome,[18],inactive
same,outcome,[19],inactive
same,AC50,[9],12.9 µM (active)
same,AC50,[10],73.3 µM (active)
same,outcome,[11],inactive
same,AC50,[12],86.7 µM (active)
same,AC50,[1],18.9 µM (active) and 24.7 µM (active)
same,AC50,[2],37.1 µM (active) and 34.8 µM (active)
same,outcome,[3],inactive
same,AC50,[5],5.7 µM (active)
same,AC50,[6],5.7 µM (active)
same,outcome,[7],inactive
same,outcome,[8],inactive
CC(C)CCCCCCc1ccc(O)cc1,AC50,[14],64.3 µM (active)
same,outcome,[15],inactive
same,AC50,[16],63.2 µM (active)
same,AC50,[17],77.5 µM (active)
same,outcome,[18],inactive
same,AC50,[19],77.2 µM (active)
same,AC50,DIO1 (gene 1733),49.4 µM (active)
same,AC50,[1],50 µM (active)
same,AC50,[2],43.8 µM (active)
same,outcome,[3],inactive
same,outcome,[4],inactive
same,AC50,[5],6.02 µM (active)
same,AC50,[6],6.03 µM (active)
same,outcome,[7],inactive
same,outcome,[8],inactive
